A selection: hits, their analogues and other compounds. The true share with any hit is near 2.8%.
GALK inh: inhibits human galactokinase. recombinant GALK, Kinase-Glo ATP luminescence, 1 h. Potency, µM (top dose mostly 57.5 µM), for the others: at the highest dose activity, negative = inhibition, actives largely listed as inhibitors. 44,000 tested, under 10 active. AID 1347072;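 note: plate controls were full GALK reaction for no effect and reaction lacking GALK for full effect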
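5 nM GALK; 35 uM ATP; 100 uM D-galactose; 20 mM HEPES pH 8.0, 5 mM MgCl2, 60 mM NaCl, 1 mM DTT, 0.01% BSA; 1 h RT; Kinase-Glo Plus luminescence.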
PMP22 txn prim: modulators of PMP22 gene transcription in S16 Schwann cells | hit rate 2% among 43,000 | Potency, µM (doses to about 57.5 µM), for inactives: at the highest dose activity change, negative = inhibition, hits mostly inhibitors | S16 Pmp22-F2sN Schwann cells, FLuc/NLuc coincidence luminescence, 24 h; active = clear falling dose curves in both reporters; inconclusive = both reporters move, but less clearly or upward; inactive = either reporter flat; the % is the NLuc reporter signal; note: potency is the fitted concentration of half-maximal effect; % is set by controls: 0 for no effect and ±100 for the full control effect
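S16(c9) Schwann cells with FLuc/NLuc coincidence reporter in the Pmp22 3' UTR; compounds pin-transferred, 24 h at 37C. Dual-luciferase read: FLuc first, then NLuc after Stop&Glo, each 10 min at room temperature.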
pS6 MEF inh: mTORC1 pathway inhibition measured by phospho-rpS6; Tsc2-/- p53-/- MEF, phospho-rpS6 immunofluorescence/PI, 24 h; Potency, µM (top dose mostly 38.3 µM), without a hit: at the highest dose activity change, negative = inhibition, actives largely listed as inhibitors; hit rate 0.78% among 44,000; AID 493208;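 note: potency is the fitted concentration of half-maximal effect; plate controls were DMSO for no effect and rapamycin for full effect; nearly all actives have a fitted effect of over 50% in size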
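Tsc2-/-, p53-/- mouse embryonic fibroblasts (empty-vector line) exposed to compound 24 hrs at 37 C, fixed, immunostained for phospho-rpS6 and counterstained with propidium iodide. Acumen laser scanning gives % positive cells from Alexa 488/PI ratio, thresholded using 7.5 nM rapamycin; PI count gives viability.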
TSG101-PTAP inh: blocks PTAP binding to human TSG101, validation; Q99816; Fluorescence polarization, FITC-PTAP peptide/Tsg101, 20 min; Potency, µM (doses to about 115 µM), most hits filed as inhibitors; 44,000 tested, under 10 active; note: potency is the fitted concentration of half-maximal effect; 0% is about no effect
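Steps: Tsg101 binding domain (10 uM final) in HEPES pH 7.5/NaCl/Tween 20/EDTA/TCEP; add compound; add FITC-PTAP peptide (50 nM final); incubate 20 min r.t.; read polarization.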
S16 viability: S16 Schwann cell cytotoxicity. S16 Pmp22-F2sN Schwann cells viability, CellTiter-Glo, 24 h. Potency, µM (series often up to 57.5 µM), without a hit: top-dose activity change, negative = cytotoxicity, most hits filed as cytotoxic. hit rate 0.48% among 43,000. AID 1508642; note: potency is the fitted concentration of half-maximal effect; % is set by controls: 0 for no effect and ±100 for the full control effect; nearly all actives have a fitted effect of over 65% in size
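Rat S16 Schwann reporter line, 24 h treatment with library compounds delivered at 23 nL per well. Cell viability by CellTiter-Glo luminescence.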
NLuc sat counter: counter-screen for PMP22 expression modulators: NanoLuc inhibition, saturating substrate. shares compounds with PMP22 txn prim. Secreted NLuc enzyme (filtered S16 cell medium), Nano-Glo luminescence. Potency, µM (doses to about 57.5 µM), without a hit: top-dose activity change, negative = inhibition, most hits filed as inhibitors. hit rate 4% among 690; note: potency is the fitted concentration of half-maximal effect; % is set by controls: 0 for no effect and ±100 for the full control effect
NLuc Km ctr: NanoLuc inhibition at Km substrate, PMP22 artifact check; shares compounds with PMP22 txn prim; Potency, µM (titrated, usually from 57.5 µM), for inactives: at the highest dose activity change, negative = inhibition, actives largely listed as inhibitors; AID 1508639; hit rate 5% among 690; secreted NLuc enzyme, coelenterazine luminescence, Km conditions; note: potency is the fitted concentration of half-maximal effect; % is set by controls: 0 for no effect and ±100 for the full control effect
FLuc ctr PMP22: inhibits firefly luciferase, PMP22 counter-screen. shares compounds with PMP22 txn prim. purified P. pyralis FLuc, luminescence, 10 min. Potency, µM (doses to about 57.5 µM), for inactives: at the highest dose activity, negative = inhibition, most hits filed as inhibitors. 690 tested, under 10 active; note: % of control where 0% means no effect
Target sequence (P08659 whole entry, looked up): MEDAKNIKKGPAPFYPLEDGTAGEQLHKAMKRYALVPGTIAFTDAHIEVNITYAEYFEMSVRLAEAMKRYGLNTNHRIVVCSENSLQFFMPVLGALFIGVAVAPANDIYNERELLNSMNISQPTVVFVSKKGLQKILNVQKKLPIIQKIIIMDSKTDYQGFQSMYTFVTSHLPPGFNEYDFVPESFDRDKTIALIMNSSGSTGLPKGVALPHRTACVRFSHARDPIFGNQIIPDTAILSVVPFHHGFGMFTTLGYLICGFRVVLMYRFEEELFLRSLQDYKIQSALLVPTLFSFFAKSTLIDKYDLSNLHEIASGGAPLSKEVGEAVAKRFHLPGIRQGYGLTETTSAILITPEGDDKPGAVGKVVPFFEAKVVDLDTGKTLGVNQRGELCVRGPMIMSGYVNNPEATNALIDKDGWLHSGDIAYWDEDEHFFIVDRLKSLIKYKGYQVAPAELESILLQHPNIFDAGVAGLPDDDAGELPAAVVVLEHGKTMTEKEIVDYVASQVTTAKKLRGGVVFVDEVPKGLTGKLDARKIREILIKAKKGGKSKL
S16 F2sN tox cnf: confirmation of cytotoxicity in S16 Pmp22-F2sN Schwann cells (luciferase reporters placed in the Pmp22 gene) | shares compounds with PMP22 txn prim | S16 Schwann cells viability, CellTiter-Glo ATP luminescence, 24 h | Potency, µM (titrated, usually from 57.5 µM), for inactives: top-dose activity change, negative = viability loss, actives largely listed as cytotoxic | hit rate 7% among 690 | AID 1508641; note: potency is the fitted concentration of half-maximal effect; % is set by controls: 0 for no effect and ±100 for the full control effect
PMP22 txn cnf: confirmation of modulators of PMP22 gene transcription in S16 cells; shares compounds with PMP22 txn prim; S16 Schwann cells Pmp22-F2sN, dual luciferase, 24 h; Potency, µM (highest dose often 57.5 µM), without a hit: at the top dose activity change, negative = inhibition, most hits filed as inhibitors; hit rate 22% among 690; active = clear falling dose curves in both reporters; inconclusive = both reporters move, but less clearly or upward; inactive = either reporter flat; the % is the FLuc reporter signal; note: potency is the fitted concentration of half-maximal effect
PMP22 prot conf: confirmation of modulators of rat PMP22 protein expression; Potency, µM (doses to about 27.9 µM), inactives show at the top dose activity change, negative = inhibition, usual class: inhibitors; 95 tested, under 10 active; shares compounds with PMP22 txn prim; S16 Schwann cells Pmp22-HiBiT, luminescence, 48 h
Target sequence (P25094 whole entry, looked up): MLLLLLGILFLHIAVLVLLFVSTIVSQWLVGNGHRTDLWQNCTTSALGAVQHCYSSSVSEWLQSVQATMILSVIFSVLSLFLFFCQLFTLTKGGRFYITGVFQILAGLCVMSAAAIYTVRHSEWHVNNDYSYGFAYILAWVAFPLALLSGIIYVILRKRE
* marks the source's active call; other numbers are inactive results; i = inactive; ? = inconclusive; . = no result given. Unless noted, calls come from the whole dose curve; as a rule, active = well fitted curve in the direction sought with a large enough effect; inconclusive = small, poorly fitted or top-dose-only effect, or another doubt; inactive = no such curve, though single readings can be large; an effect the other way counts as inactive or inconclusive.

SMILES	GALK inh	PMP22 txn prim	pS6 MEF inh	TSG101-PTAP inh	S16 viability	NLuc sat counter	NLuc Km ctr	FLuc ctr PMP22	S16 F2sN tox cnf	PMP22 txn cnf	others
CCOC(=O)C1CCN(C(=O)CCS(=O)(=O)c2cc3c(cc2Cl)NC(=O)CO3)CC1	3%	-16%	10%	i	0%	.	.	.	.	.
CCOC(=O)c1ccc(N2C(=O)c3n[nH]c(-c4ccco4)c3C2c2ccc(C)cc2)cc1 (configuration not stated)	5%	?	?	i	-9%	.	.	.	.	.
CCCc1nnc(NC(=O)Cc2coc3ccc(C(C)C)cc23)s1	2%	6%	-7%	i	-6%	.	.	.	.	.
Cc1cc(C)cc(NC(=O)c2cc(S(=O)(=O)N3CCc4ccccc43)cn2C)c1	-2%	?	-9%	i	1%	.	.	.	.	.
CC(C)CCNC(=O)C1CCN(C(=O)c2cc3sccc3n2Cc2ccc(Cl)cc2)CC1	4%	?	-10%	i	?	.	.	.	.	.
CC(=O)N1CCc2c(sc(NC(=O)CSc3ccccc3)c2-c2nc3ccccc3s2)C1	3%	4µM*	-19%	i	?	?	?	-4%	?	13µM*	PMP22 prot conf=?
CCN(c1ccccc1)S(=O)(=O)c1ccc2[nH]cc(C(=O)NCc3ccc(C)cc3)c(=O)c2c1	0%	13µM*	-5%	i	0%	-8%	-2%	5%	-9%	-11%
Nc1ccc(N2CCN(c3ncc(C(F)(F)F)cc3Cl)CC2)c(C(F)(F)F)c1	-4%	?	?	i	-22%	.	.	.	.	.
COC(=O)c1c(C)oc2ccc(N(C(=O)c3ccncc3)S(=O)(=O)c3ccc(Br)cc3)cc12	-2%	?	?	i	?	.	.	.	.	.
CCOc1ccc(NC(=O)c2cc3sc(Cl)cc3n2CC)cc1	-1%	12µM*	-1%	i	-28%	2%	2%	1%	-6%	?
O=C(CCS(=O)(=O)c1nc(-c2cccs2)cc(C(F)(F)F)n1)Nc1ccc(Br)cc1	1%	6.4µM*	?	i	?	-7%	?	-3%	?	11µM*	PMP22 prot conf=65%
Cc1cc(S(=O)(=O)C(CNC(=O)COc2ccccc2)c2cccs2)ccc1F (configuration not stated)	3%	-1%	0%	i	5%	.	.	.	.	.
CCc1ccc(CNC(=O)c2nn(-c3ccc(C)cc3)c(=O)c3c2c2ccccc2n3C)cc1	-3%	2.8µM*	-1%	i	0%	-5%	2%	1%	?	?
COc1ccc(NC(=O)C2CCCN(S(=O)(=O)c3ccc(F)cc3)C2)cc1 (configuration not stated)	2%	6%	0%	i	-2%	.	.	.	.	.
O=C(NCCCN1CCN(c2ccc(F)cc2)CC1)c1cc2c(Cl)nc3ccccc3c2s1	1%	14µM*	-3%	i	16%	-13%	-11%	1%	-19%	?	PMP22 prot conf=11%
COCCCNC(=O)NC(CCC(C)C)c1c(-n2cccc2)sc2c1CCN(C)C2 (configuration not stated)	-4%	?	-2%	i	20%	.	.	.	.	.
COc1ccc(NC(=O)c2oc3ccccc3c2NC(=O)Cc2ccc(F)cc2)c(OC)c1	0%	13µM*	?	i	2%	-4%	-2%	3%	?	?	PMP22 prot conf=29%
CCOC(=O)c1oc2c(c1C)-c1nn(Cc3ccc(Cl)cc3)cc1CC2	0%	?	-9%	i	-9%	?	?	3%	-17%	-6%
COCCCNC(=O)c1cc2n(n1)CCCN(Cc1ccc(C)cc1)C2=O	-1%	-8%	?	i	-5%	.	.	.	.	.
CCOc1ccc(CCNC(=O)Cn2c(-c3cccs3)cc3ccccc32)cc1OCC	-7%	?	-1%	i	-8%	.	.	.	.	.
CCOC(=O)c1ccc(N2C(=O)c3n[nH]c(-c4ccco4)c3C2c2ccc(O)c(OC)c2)cc1 (configuration not stated)	3%	11µM*	?	i	-22%	?	?	5%	4%	19µM*
CCCCOc1ccc(C(=O)Nc2ccc3c(c2)N(C(C)=O)CCC3)cc1	-3%	-20%	0%	i	8%	.	.	.	.	.
CCOc1ccc(CNS(=O)(=O)c2cc(-c3cc(C)no3)ccc2C)cc1OC	-1%	-9%	3%	i	0%	.	.	.	.	.
CN(C)CCNC(=O)c1ccc(Cn2c(=O)c3cccn3c3cccnc32)cc1	4%	11µM*	?	i	-6%	-5%	?	6%	31%	-31%
CCc1ccccc1NC(=O)c1cc2c(Cl)nc3ccccc3c2s1	8%	10µM*	-1%	i	16%	-17%	?	-1%	3%	5%
Cc1cccc(-c2nnn3c2nc(NCCC(C)C)c2ccccc23)c1	-13%	13µM*	-2%	i	8%	-2%	0%	-1%	16%	-1%
CCOC(=O)c1ccccc1NC(=O)CSc1nc2ncccc2[nH]1	1%	-109%	2%	i	9%	.	.	.	.	.
CCC(C)n1c(=N)c(C(=O)NC2CCCC2)cc2c(=O)n3ccccc3nc21 (configuration not stated)	-1%	9.5µM*	-2%	i	-3%	-17%	-5%	5%	?	-31%

Bioassay records: PubChem BioAssay, National Center for Advancing Translational Sciences (NCATS)
